Assay outcomes deposited in PubChem by The Scripps Research Institute Molecular Screening Center.
Hits are enriched below; roughly 2.3% of the tested compounds scored in any of these assays.
M1 PAM – potentiates human M1 receptor response to acetylcholine | P11229 | CHO-K1 hM1, Fluo-8 calcium fluorescence, ACh EC20; 0% = ACh EC20, 100% = maximal ACh | activation, % at 3 µM | 360,000 tested, 0.088% active; in the data active means activation above about 19%, passing the limit was not always enough
Target sequence (P11229 whole entry, looked up): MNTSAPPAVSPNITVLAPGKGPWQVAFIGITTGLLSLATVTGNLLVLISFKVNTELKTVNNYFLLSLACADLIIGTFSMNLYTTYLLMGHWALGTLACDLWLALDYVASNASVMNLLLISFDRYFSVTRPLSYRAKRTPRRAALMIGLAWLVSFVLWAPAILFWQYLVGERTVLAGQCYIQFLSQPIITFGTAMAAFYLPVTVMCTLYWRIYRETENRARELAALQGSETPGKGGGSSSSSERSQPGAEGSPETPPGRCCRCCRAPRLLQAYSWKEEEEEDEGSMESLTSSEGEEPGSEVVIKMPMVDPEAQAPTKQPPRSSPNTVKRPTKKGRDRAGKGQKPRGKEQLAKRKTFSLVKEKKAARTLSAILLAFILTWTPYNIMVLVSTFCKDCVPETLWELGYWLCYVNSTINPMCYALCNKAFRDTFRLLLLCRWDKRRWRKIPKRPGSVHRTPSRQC
CHO-K1 Ca antag – nonselective inhibitor or artifact in parental CHO-K1 cells. 360,000 tested, 0.6% active. ATP-induced calcium, Fluo-8 fluorescence. inhibition, % at 3 µM;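 active means inhibition above a per-plate cutoff, the plate's mean sample inhibition plus 3 SD, cut at about 24% in these data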;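 further: 0% = DMSO plus EC80 ATP and 100% = DMSO alone without ATP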
CHO-K1 Ca ag – nonselective activator or artifact in parental CHO-K1 cells; activation, % at 3 µM; Fluo-8 calcium fluorescence; scaled to maximal ATP response, vehicle zero; 360,000 tested, 0.48% active; AID 602248; in the data active means activation above about 15%;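 further: untransfected CHO-K1 host cells lacking M1 receptor as counterscreen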
M1 ag – activates human CHRM1 receptor | CHO-K1 hM1, Fluo-8 calcium fluorescence, agonist mode; 0% DMSO, 100% acetylcholine EC100 | activation, % at 3 µM | 360,000 tested, 0.33% active;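 active means activation above the run's mean compound activation plus 3 SD, cut at about 16% in these data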;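 further: peak over basal fluorescence ratio within a 140 s kinetic read after compound addition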
CHO-K1 Ca PAM – counter-screen for M1 PAMs: effect in parental CHO-K1 cells. activation, % at 3 µM. 360,000 tested, 0.02% active. ATP EC20, Fluo-8 calcium fluorescence; 0% at ATP EC20, 100% at ATP max;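 active means activation above the run cutoff, the mean activation of all test compounds plus 3 SD, cut at about 40% in these data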;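 further: peak over basal fluorescence ratio in a 140 s read after ATP addition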
CHRM1 antagonist – blocks human M1 muscarinic receptor | 360,000 tested, 1.3% active | P11229 | inhibition, % at 3 µM | CHO-K1 hM1, Fluo-8 calcium fluorescence, ACh EC80 antagonist;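 active means percent inhibition above its own plate's cutoff, namely the mean of that plate's compound wells plus 3 SD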;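 further: peak over basal fluorescence ratio during 140 s after agonist addition; 0% = ACh EC80 plus DMSO and 100% = DMSO alone without agonist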
Numbers without * were called inactive.

SMILES	M1 PAM	CHO-K1 Ca antag	CHO-K1 Ca ag	M1 ag	CHO-K1 Ca PAM	CHRM1 antagonist
O=C(C1CCN(c2nc3ccc(Br)cc3s2)CC1)N1CCC2(CC1)OCCO2	-22.8	-0.8	1.7	-1.8	6.5	59.3*
CC(=O)c1cn(Cc2ccccc2C#N)c2ccccc12	-10.8	27.7*	16.9*	0.9	-9.5	34.8
O=C(Nc1ccccc1)NC1CC2CCC(C1)N2 (stereo not drawn)	-16.6	-0.7	0.1	-4.9	8.4	30.5*
CCCCCSc1cc(OC)c(CCNC)cc1OC	-20.0	7.6	0.8	-7.7	-5.5	36.1*
COC(=O)C1=C(c2cccc(C#N)c2)C[C@@H]2CC[C@H]1N2C(=O)NC1CC1	9.4	2.5	-0.2	-5.6	1.6	-3.3
CCC(C)N1C(=O)NC(=O)C2(Cc3c(ccc4ccccc34)N(C)C2)C1=O (stereo not drawn)	-15.0	2.5	4.5	2.8	12.5	44.0*
COC(=O)C1=C(c2cc3ccccc3o2)C[C@@H]2CC[C@H]1N2C	-29.7	-5.5	0.5	-14.4	5.4	35.0*
O=C(CCNC(=O)N1C[C@H]2C[C@@H](C1)c1cccc(=O)n1C2)Nc1cccc(Cl)c1	6.0	-0.9	0.0	-2.1	7.1	-12.4
CN(C)c1ccc(-[n+]2c(-c3ccccc3)cc(-c3ccccc3)cc2-c2ccccc2)cc1	-32.7	23.0	8.3	-10.7	4.4	55.7*
COC(=O)C1=C(c2ccc(F)cc2F)C[C@@H]2CC[C@H]1N2C(=O)N1CCC(O)CC1	6.4	-12.4	-0.7	0.2	-15.5	-9.9
O=c1[nH]cnc2nc(-c3ccc(N(CCCl)CCCl)cc3)[nH]c12	-2.9	-6.9	-0.2	-6.5	17.5	0.1
Cc1ccc(-c2cc(-c3ccccc3)cc(-c3ccccc3)[n+]2-c2ccccc2)cc1	-33.2	30.4*	13.2	-2.4	-17.1	77.8*
NC1=NC(=O)N2CC12 (stereo not drawn)	-1.2	-6.5	0.3	-1.6	1.7	-5.0
COCCN(C(=O)COC(=O)Cc1ccccc1)c1c(N)n(Cc2ccccc2)c(=O)[nH]c1=O	4.9	-2.9	0.8	-3.7	-0.2	-10.8
CCn1ccnc1CN1CCCC(C(=O)c2cc(C)c(OC)c(C)c2)C1 (stereo not drawn)	-20.0	-2.0	1.9	-6.3	-4.3	37.6*
CCCCCc1nc2c(c(=O)c3ccccc3n2C)c(=O)n1C1CCCCCC1	-10.1	-10.5	20.9*	7.1	24.0	0.7
CC=C(C)C1(CCC)C(=O)NC(=S)NC1=O	3.0	-12.4	0.4	-2.4	3.8	-12.0
C[C@@H]1CN([C@@H](C)CO)C(=O)CCCn2nncc2CO[C@@H]1CN(C)C(=O)Oc1cccc2ccccc12	3.5	-9.9	-0.3	-5.3	15.9	-14.1
COc1ccc(OC)c(C(O)C2CCCCN2)c1 (stereo not drawn)	9.1	-3.0	0.8	-2.6	14.4	-4.0
COC(=O)C1=C(c2cccc(OCc3ccccc3)c2)C[C@@H]2CC[C@H]1N2C(=O)NCc1ccc(F)cc1	-33.8	-5.7	-0.1	-12.7	-2.3	38.1*
O=C(c1ccc(Cl)cc1)C1CCCN(Cc2cccc3cccnc23)C1 (stereo not drawn)	-23.6	-18.4	8.7	-4.0	15.6	58.5*
CC1(C)CN=C(Nc2ccc(F)c(F)c2)S1	6.1	-12.4	23.5*	19.9*	20.6	-13.4
O=C1NC(=O)C(C2CCCCCC2)C(=O)N1	26.1*	-11.9	0.2	3.2	-15.7	-30.3
Cc1cc(-c2ccccc2)cc(-c2ccccc2)[n+]1CCc1ccccc1	-24.9	12.4	1.0	-9.6	12.2	59.8*
Cc1nc2ccccc2c(=O)n1/N=C/c1cc(Br)cc(Br)c1O	2.0	-10.3	1.5	0.8	14.9	-7.0
SMILES	M1 PAM	CHO-K1 Ca antag	CHO-K1 Ca ag	M1 ag	CHO-K1 Ca PAM	CHRM1 antagonist
CCN(CC)P(=O)(c1n(CC)cc[n+]1CC)N(CC)CC	5.4	32.4*	-0.8	-2.0	-15.7	0.3
CCOC(=O)C1(CCOc2ccccc2)CCN(C(C)CSC)CC1 (stereo not drawn)	-9.6	-15.4	3.5	-9.3	24.1	2.8
O=C(c1ccc(Cl)cc1)C1CCCN(Cc2ccc3nonc3c2)C1 (stereo not drawn)	-21.6	5.0	0.0	-6.0	-10.2	43.4*
COP(=O)(/C=C(\Cl)c1ccccc1)/C=C(\Cl)c1ccccc1	-4.7	-8.1	1.7	-6.4	11.3	5.7
CC(C)[N+](C)(CCC(C(N)=O)(c1ccccc1)c1ccccc1)C(C)C	-26.2	7.2	0.6	-7.5	8.1	98.9*
COC(=O)[C@@H]1[C@@H](C(=O)OC)C2(c3ccccc3-c3ccccc32)N(c2ccc(Cl)cc2)N1C#N	-1.9	26.4*	0.1	-4.2	4.8	-11.9
CCCNC(=O)N1[C@H]2CC[C@@H]1C(C(=O)OC)=C(c1ccc3ccccc3c1)C2	-3.5	-15.2	0.0	-6.8	10.0	3.4
COc1ccc(-c2cc(=O)oc3c(C)c(OC(C)C(=O)N4C[C@H]5C[C@@H](C4)c4cccc(=O)n4C5)ccc23)cc1 (stereo partly drawn)	-1.3	-10.6	-0.1	-14.1	15.0	-11.7
C[N+](C)(N)CCOC(=O)C(O)(c1ccccc1)C1CCCCC1 (stereo not drawn)	-25.9	-7.5	0.3	-8.5	2.4	100.4*
COc1c(C)cc(C(=O)C2CCCN(Cc3cccc(C)n3)C2)cc1C (stereo not drawn)	-29.9	-8.2	1.2	-11.6	19.6	32.9*
CC(C)N1C(=O)NC(=O)C2(Cc3cc([N+](=O)[O-])ccc3N(C)C2c2ccccc2)C1=O (stereo not drawn)	3.0	-4.2	25.3*	-2.7	20.3	0.3
O=C(c1ccc2c(c1)OCO2)C1CCCN(Cc2c(F)cccc2Cl)C1 (stereo not drawn)	-23.1	-12.5	0.5	-5.3	9.1	91.8*
CCOC(=O)C1(CCOc2ccccc2)CCN(C2Cc3ccccc3C2)CC1	-21.9	-9.4	3.2	-4.9	11.3	45.9*
COC(=O)C1=C(c2ccc(F)cc2F)C[C@@H]2CC[C@H]1N2C(=O)N1CCC(O)(c2ccc(Cl)cc2)CC1	-4.4	7.2	-1.1	-7.2	-21.4	9.3
COc1cccc(C(=O)C2CCCN(Cc3ccc4nsnc4c3)C2)c1 (stereo not drawn)	-21.9	-18.8	0.4	-6.8	15.2	33.8*
C1CCC2CCCCC2C1 (stereo not drawn)	2.7	-6.2	0.3	-0.9	-8.4	-6.4
CC(=O)N1N=C(c2cccnc2)OC1c1ccccc1Cl (stereo not drawn)	4.5	-0.9	16.1*	-3.5	11.6	-2.5
C=C1N2CCC(CC2)C1(O)c1ccc(C)c(C)c1 (stereo not drawn)	-21.9	6.2	-0.1	-4.3	-17.1	72.2*
CCOc1cc2c(cc1OCC)-n1cccc1C(c1ccc(C(C)C)cc1)NC2 (stereo not drawn)	9.0	-4.4	3.9	-1.0	15.5	-17.5
COc1ccc(C(=O)C2CCCN(Cc3ccon3)C2)cc1OC (stereo not drawn)	5.6	-1.0	-0.1	-12.2	12.9	3.3
